Potency and activity change, positive = activation data for twelve compounds are collected here from PubChem BioAssay (Tox21).

Values joined by “and” are separate entries in the source; they are usually repeats but may differ in a detail not shown here. Identical values can stand only once. Unmarked numbers belong to inactive results. Results filed as inconclusive are left out. Active and inactive are the calls of the source. Unless noted, calls follow the shape of the dose curve; as a rule, active = well fitted curve in the direction sought with a large enough effect in the repeat runs; inconclusive = weak or mixed curves; inactive = no such curve, though single readings can be large; an effect the other way counts as inactive or inconclusive.

Assay [1] is described as follows: qHTS assay to identify small molecule agonists of the constitutive androstane receptor (CAR) signaling pathway - cell viability counter screen (AID 1224836). Also: nearly all actives have a fitted effect of over 45% in size. Also: potency is read from the fitted curve at half-maximal effect. In a few lines: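 Fluorescence from CellTiter-Fluor indicates live cells after 23 h exposure. The human hepatoma line expresses hCAR and a CYP2B6-2.2kb reporter. Incubation medium contains 0.75 uM PK11195 (final).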
(In qHTS, concentration-response curves come from the screen itself.)

Assay [2] can be described thus: qHTS assay to identify small molecule antagonists of the constitutive androstane receptor (CAR) signaling pathway - cell viability counter screen (AID 1224837). Also: nearly all actives have a fitted effect of over 45% in size. Also: potency is read from the fitted curve at half-maximal effect. In a few lines: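 To flag cytotoxic false antagonists, HepG2 hCAR/CYP2B6-2.2kb cells were treated 23 hr with 15-concentration compound series and 50 nM CITCO at 37 C/5% CO2; CellTiter-Fluor fluorescence was the measured end point.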

The target of assay [3] is Nuclear receptor subfamily 1 group I member 3 (Homo sapiens) (UniProt Q14994). In words: qHTS assay to identify small molecule antagonists of the constitutive androstane receptor (CAR) signaling pathway (AID 1224838).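 Also: HepG2 cells stably expressing hCAR with CYP2B6 luciferase reporter stimulated by CITCO; % is scaled to controls: 0 for no effect and ±100 for the full control effect; nearly all actives have a fitted effect of over 40% in size.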 In a few lines: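 Human hepatoma HepG2 cells expressing hCAR and a CYP2B6 promoter (2.2 kb) luciferase construct; compound titration (15 points) with 50 nM CITCO final, 24 h at 37 C/5% CO2; luminescence via ONE-Glo after 30 min at room temperature.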
Nuclear receptor subfamily 1 group I member 3 (Homo sapiens), sequence (Q14994 whole entry, looked up): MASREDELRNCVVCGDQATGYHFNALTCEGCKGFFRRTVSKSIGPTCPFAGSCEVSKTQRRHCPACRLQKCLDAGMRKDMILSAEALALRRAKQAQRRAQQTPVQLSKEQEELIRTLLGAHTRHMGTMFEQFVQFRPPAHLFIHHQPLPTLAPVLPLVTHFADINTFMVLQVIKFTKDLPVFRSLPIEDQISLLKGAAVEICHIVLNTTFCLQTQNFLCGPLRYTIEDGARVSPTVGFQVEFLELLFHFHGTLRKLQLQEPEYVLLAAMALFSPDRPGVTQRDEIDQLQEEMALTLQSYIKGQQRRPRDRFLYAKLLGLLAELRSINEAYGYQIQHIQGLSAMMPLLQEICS

The target is the same in assay [4]. Nature of the assay: qHTS assay to identify small molecule agonists of the constitutive androstane receptor (CAR) signaling pathway (AID 1224839). Also: nearly all actives have a fitted effect of over 15% in size. Also: potency is read from the fitted curve at half-maximal effect.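 As to activation: HepG2 cells stably carrying human CAR and a CYP2B6 luciferase reporter; % is scaled to controls: 0 for no effect and ±100 for the full control effect.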 In a few lines:
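Stable hCAR/CYP2B6-2.2kb HepG2 line in DMEM with 10% FBS; compounds (15 concentrations) and 0.75 uM PK11195 final, 24 h at 37 C/5% CO2, then ONE-Glo luminescence after 30 min.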

Assay [5] can be described thus: qHTS assay to identify small molecule agonists of the estrogen related receptor signaling pathway with the pleiotropic PPARgamma coactivator (PGC) from Tox21 10K library (AID 1224842). Also: % is scaled to controls: 0 for no effect and ±100 for the full control effect; nearly all actives have a fitted effect of over 15% in size. In a few lines: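 PGC/ERR reporter cells (NTP line) were seeded 2,000 per well, rested 6 h at 37 C/5% CO2, then pin-dosed with compounds in DMSO for 18 h at 37 C; luciferase read by One-Glo luminescence after 30 min at room temperature.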

Assay [6] deals with Thyrotropin receptor (Homo sapiens) (UniProt P16473). Nature of the assay: qHTS assay to identify small molecule agonists of the thyroid stimulating hormone receptor (TSHR) signaling pathway (AID 1224843; calls by dose curve; also: nearly all actives have a fitted effect of over 45% in size; also: potency is read from the fitted curve at half-maximal effect; as to activation: % is scaled to controls: 0 for no effect and ±100 for the full control effect). In a few lines:
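Compounds are titrated over 15 concentrations, in triplicate, onto TSHR-HEK293 cells seeded at 800/well. Plates sit 30 min at room temperature before cAMP-d2 and anti-cAMP cryptate are added; signal is read after a further hour.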

Assay [7] can be described thus: qHTS assay to identify small molecule antagonists of the estrogen related receptor (ERR) signaling pathway from Tox21 library (AID 1224848). Also: potency is read from the fitted curve at half-maximal effect; nearly all actives have a fitted effect of over 50% in size. In a few lines:
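First, 2,000 ERR cells per well were plated and held 6 h at 37 C/5% CO2. Next, compounds in DMSO were pinned in and left 18 h at 37 C. Finally, ONE-Glo was added and luminescence read after 30 min at room temperature.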

Assay [8] can be described thus: qHTS assay to identify small molecule agonists of the estrogen related receptor (ERR) signaling pathway from Tox21 library (AID 1224849; calls by dose curve; also: % is scaled to controls: 0 for no effect and ±100 for the full control effect; nearly all actives have a fitted effect of over 15% in size). To be noted: ERR reporter cell line, ONE-Glo luciferase, 18 h; at 92.4 µM (top of the series) unless noted. In a few lines: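 Tox21 compounds tested for ERR agonism in an NTP reporter cell line: 18 h treatment at 37 C, then ONE-Glo luminescence.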

Assay [9] can be described thus: qHTS RealTime-Glo MT Cell Viability Assay in HEK293 cells - 32 hour (AID 1224868). Also: nearly all actives have a fitted effect of over 50% in size. Also: potency is read from the fitted curve at half-maximal effect. In a few lines:
(§1)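 Homogeneous bioluminescent viability format in HEK293 cells (600 cells/well). Following 5 h at 37 C/5% CO2, 23 nL compound was pintooled; the signal was measured repeatedly during 40 h incubation.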

Assay [10] in a line: A CellTox Green Cytotoxicity Assay to monitor cytotoxicity in HEK293 cells - 0 hour (AID 1224869). Also: % is scaled to controls: 0 for no effect and ±100 for the full control effect; nearly all actives have a fitted effect of over 50% in size. In a few lines:
(§2)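 Tox21 screen in HEK293: membrane-impermeant cyanine dye fluoresces on binding dead-cell DNA; compound pinned 5 h post-seeding, plates held at 37 C, signal read repeatedly through 40 h.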

Assay [11] can be described thus: qHTS RealTime-Glo MT Cell Viability Assay in HepG2 cells - 40 hour (AID 1224870). Also: nearly all actives have a fitted effect of over 50% in size. Also: potency is read from the fitted curve at half-maximal effect. In a few lines: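 HepG2 cells mixed with RealTime-Glo MT reagents (NanoLuc plus cell-permeant prosubstrate) were seeded at 600 cells/well, incubated 5 h at 37 C/5% CO2, then pinned with compounds in DMSO; nonlytic luminescence tracked viability during 40 h treatment.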
The nature of assay [12]: qHTS assay to identify small molecule antagonists of the estrogen related receptor signaling pathway with the pleiotropic PPARgamma coactivator (PGC) from Tox21 10K library - cell viability counter screen (AID 1224840; active = well fitted cell-killing curve with a large enough effect in the repeat runs, not every such curve was filed as active; also: nearly all actives have a fitted effect of over 40% in size; also: potency is read from the fitted curve at half-maximal effect). In a few lines: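 Seeded PGC/ERR cells (2,000/well, 6 h, 37 C/5% CO2) get compound by pin tool; 17.5 h incubation at 37 C; CellTiter-Fluor added, 30 min, fluorescence measured.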

A short description of assay [13]: qHTS assay to identify small molecule agonists of the hypoxia (HIF-1) signaling pathway - cell viability counter screen (AID 1224844; calls by dose curve; also: nearly all actives have a fitted effect of over 50% in size; also: potency is read from the fitted curve at half-maximal effect). In a few lines: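 HRE-bla ME-180; 0.5% dFBS; cpd 17 h, 37C, 5% CO2; CellTiter-Glo lum., 30 min RT, post-FRET read, same wells.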
The nature of assay [14]: qHTS assay to identify small molecule agonists of H2AX (AID 1224845; active = well fitted activation curve with a large enough effect in the signal ratio in the repeat runs, not every such curve was filed as active; the % refers to the signal ratio; also: potency is read from the fitted curve at half-maximal effect). In a few lines:
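Wild-type CHO-K1 cells plated overnight, then exposed 3 hr at 37C to compounds at 15 concentrations (0.76% DMSO). Lysed, then HTRF anti-pH2AX(S139)-cryptate/anti-H2AX-d2 detection after 24 hr at room temperature; emissions 665 and 620 nm.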

Assay [15] can be described thus: qHTS assay to identify small molecule agonists of H2AX - cell viability counter screen (AID 1224847; calls by dose curve; also: nearly all actives have a fitted effect of over 30% in size; also: potency is read from the fitted curve at half-maximal effect). In a few lines:
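Viability of CHO-K1 (wild type) cells after 3 hr compound exposure was measured by CellTiter-Glo luminescence.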

The nature of assay [16]: qHTS RealTime-Glo MT Cell Viability Assay in HepG2 cells - 24 hour (AID 1224867). Also: nearly all actives have a fitted effect of over 50% in size. Also: potency is read from the fitted curve at half-maximal effect. In a few lines: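 Cell number in HepG2 cultures estimated from NanoLuc luminescence generated by metabolic reduction of a prosubstrate by living cells. The homogeneous, nonlytic format allowed repeated reads at 0, 8, 16, 24, 32 and 40 h of compound exposure.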
Assay [17] in a line: A CellTox Green Cytotoxicity Assay to monitor cytotoxicity in HEK293 cells - 40 hour (AID 1224871). Also: nearly all actives have a fitted effect of over 45% in size. Also: potency is read from the fitted curve at half-maximal effect. In a few lines:
as §2

Assay [18] can be described thus: qHTS RealTime-Glo MT Cell Viability Assay in HEK293 cells - 16 hour (AID 1224872). Also: nearly all actives have a fitted effect of over 50% in size. Also: potency is read from the fitted curve at half-maximal effect. In a few lines:
as §1

Assay [19] can be described thus: qHTS assay to identify small molecule agonists of the hypoxia (HIF-1) signaling pathway (AID 1224846; active = well fitted activation curve with a large enough effect in the signal ratio in the repeat runs, not every such curve was filed as active; the % refers to the signal ratio; also: % is scaled to controls: 0 for no effect and ±100 for the full control effect). In a few lines: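 Reporter induction in HRE-bla ME-180 cells is taken as agonism: cells sit 5 hrs after plating, receive compounds or DMSO only, incubate 17 hrs at 37C under 5% CO2, and are loaded with CCF4-AM for beta-lactamase FRET measurement.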
The nature of assay [20]: qHTS assay to identify small molecule antagonists of the estrogen related receptor signaling pathway with the pleiotropic PPARgamma coactivator (PGC) from Tox21 10K library (AID 1224841; call rule not given here). In a few lines: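 Test chemicals dissolved in DMSO were applied to pre-incubated (6 h) PGC/ERR cells at 2,000 cells/well for an 18 h, 37 C treatment; reporter luminescence was then read using One-Glo.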

Thyrotropin receptor (Homo sapiens), sequence (P16473 whole entry, looked up): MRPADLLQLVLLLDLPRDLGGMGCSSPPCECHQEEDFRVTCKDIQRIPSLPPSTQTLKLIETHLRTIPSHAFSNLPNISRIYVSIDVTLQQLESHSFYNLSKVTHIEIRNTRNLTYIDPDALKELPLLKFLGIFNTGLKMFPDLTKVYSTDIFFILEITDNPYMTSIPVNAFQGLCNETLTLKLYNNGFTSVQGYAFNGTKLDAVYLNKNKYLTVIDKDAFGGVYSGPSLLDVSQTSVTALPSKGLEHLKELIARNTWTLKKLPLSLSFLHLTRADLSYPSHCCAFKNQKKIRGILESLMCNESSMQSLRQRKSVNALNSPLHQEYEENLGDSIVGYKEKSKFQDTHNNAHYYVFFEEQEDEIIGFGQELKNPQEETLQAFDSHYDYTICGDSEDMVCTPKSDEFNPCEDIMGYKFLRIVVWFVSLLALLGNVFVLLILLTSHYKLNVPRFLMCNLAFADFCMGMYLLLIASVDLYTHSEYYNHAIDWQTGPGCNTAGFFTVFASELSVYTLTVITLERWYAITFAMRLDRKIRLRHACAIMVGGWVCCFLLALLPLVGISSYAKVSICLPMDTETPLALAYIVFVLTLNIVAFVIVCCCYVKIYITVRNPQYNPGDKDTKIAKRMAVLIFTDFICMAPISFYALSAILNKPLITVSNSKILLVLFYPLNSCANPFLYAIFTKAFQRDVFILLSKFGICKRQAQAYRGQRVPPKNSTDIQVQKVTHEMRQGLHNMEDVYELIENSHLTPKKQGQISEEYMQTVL

Turning to `Fc1ccc(C(c2ccc(F)cc2)N2CCN(C/C=C/c3ccccc3)CC2)cc1`, the Potency entry in [1], in assay [2], in assay [3], in [4], in [5] and in [6] was “inactive” each time. Further, the Potency entry in assay [10] and in assay [11] was “inactive” throughout. For the same compound, the Potency in assay [7] is 23.7 µM (active); in assay [9] it was 21.3 µM (active). Besides, the activity change, positive = activation in assay [8] is -51.3% [at 42.5 µM].

In the case of `CCN(C(=O)c1cc(C)cc(OC[C@H](C)Nc2ccncc2)c1)C(C)C`, the Potency entry in assay [1], in [2], in assay [3], in assay [12], in [13] and in [14] was “inactive” throughout. The Potency entry in [15], in assay [16], in assay [9], in assay [10], in assay [11] and in [17] was “inactive” throughout. Further, the Potency entry in assay [18] was “inactive”.

Turning to `O=C(Oc1ccccc1)c1ccccc1C(=O)Oc1ccccc1`, the Potency result in [1], in [2], in assay [3], in [4], in assay [14] and in [19] was “inactive” each time. The Potency result in assay [16], in assay [9], in assay [10], in assay [17] and in assay [18] was “inactive” in each case.

Take `CC1=C(/C=C/C(C)=C/C=C/C(C)=C/C=O)C(C)(C)CCC1`: the Potency in [1] is 54.2 µM (active); in assay [2], 68.2 µM (active); in [4], 15.3 µM (active); in assay [12], 54.2 µM (active); in assay [13], 30.7 µM (active); in assay [15], 39.9 µM (active). Moreover, the Potency in assay [16] is 54.6 µM (active); in assay [9], 19.4 µM (active); in assay [17], 38.7 µM (active); in [18], 19.4 µM (active). Further, in assay [10], the Potency entry is “inactive”.

Turning to `O=C1Cc2cc(CCN3CCN(c4nsc5ccccc45)CC3)c(Cl)cc2N1`, the Potency result in assay [1], in [2], in assay [3], in [4], in assay [5] and in [6] was “inactive” in each case. The Potency entry in [10] and in assay [11] was “inactive” throughout. Also, the figures for the Potency in assay [7], in assay [17] and in assay [18] were 26.6 µM (active), 26.8 µM (active) and 23.9 µM (active), respectively. The activity change, positive = activation in [8] was -35.7% [at 42.5 µM].

On to `CN(C/C=C/C#CC(C)(C)C)Cc1cccc2ccccc12`, for which the Potency result in [1], in assay [2], in [3], in assay [12], in assay [6] and in assay [13] was “inactive” throughout. Further, the Potency entry in assay [19], in [16], in assay [10] and in assay [11] was “inactive” in each case. For the same compound, in [15], the Potency is 55.2 µM (active).

For `CC(C)(C)NC(=O)[C@@H]1C[C@@H]2CCCC[C@@H]2CN1C[C@@H](O)[C@H](Cc1ccccc1)NC(=O)[C@H](CC(N)=O)NC(=O)c1ccc2ccccc2n1`, the Potency is 31 µM (active) in [1]; 24.7 µM (active) in assay [2]; 31 µM (active) in assay [12]; 27.7 µM (active) in assay [20]; 27.7 µM (active) in [6]; 55.7 µM (active) in assay [13]. Moreover, the Potency in [14] was 51.2 µM (active); in [15], 51.2 µM (active); in assay [7], 19.6 µM (active); in assay [16], 55.7 µM (active); in [9], 19.7 µM (active); in [17], 55.7 µM (active). In addition, the Potency in assay [18] is 24.9 µM (active). For the same compound, the Potency entry in assay [4], in [5] and in [10] was “inactive” throughout. Further, in assay [8], the activity change, positive = activation was -72.5%.

As to `O=C(Nc1ccc(Oc2ccc(Cl)cc2)c(Cl)c1)c1cc(I)cc(I)c1O`, the Potency entry in [1], in assay [2], in [3], in assay [4], in [5] and in assay [6] was “inactive” each time. In addition, the Potency entry in [14], in assay [16], in [9], in [10], in assay [17] and in assay [18] was “inactive” throughout. Further, the activity change, positive = activation in [8] was -35.9% [at 42.5 µM].

As to `Cc1cccc(S(=O)(=O)O)c1C`, the Potency entry in assay [1], in assay [2], in [3], in assay [12], in [6] and in assay [13] was “inactive” throughout. The Potency result in assay [14], in assay [19], in assay [16], in [10], in assay [17] and in [18] was “inactive” throughout.

`CCCCCCCC/C=C\CCCCCCCCOCCO`: the Potency in [1] was 25.1 µM (active); in assay [2], 31.6 µM (active); in assay [12], 63.1 µM (active); in assay [15] it was 65.6 µM (active); in assay [9] it was 3.19 µM (active); in [17], 31.9 µM (active). The Potency in [18] is 3.19 µM (active). In addition, the Potency entry in assay [4] and in [10] was “inactive” in each case.

Regarding `CC(C)(C)c1ccc(C(=O)CCCN2CCC(OC(c3ccccc3)c3ccccc3)CC2)cc1`, the Potency in assay [1] is 29.8 µM (active); in assay [2], 29.8 µM (active); in [12], 29.8 µM (active); in [6], 11.9 µM (active); in assay [13] it was 19 µM (active); in assay [15] it was 55.2 µM (active). In addition, the Potency was 21.3 µM (active) in assay [16]; 9.52 µM (active) in assay [9]; 19 µM (active) in [11]; 23.9 µM (active) in assay [17]; 8.49 µM (active) in [18]. Further, the Potency entry in [4] and in assay [14] was “inactive” throughout.

As to `CCCCCCCCOC(=O)c1ccc(O)cc1`, the Potency result in assay [1], in assay [2], in assay [3], in assay [12], in assay [6] and in [14] was “inactive” throughout. In addition, the Potency entry in [16], in [10] and in assay [11] was “inactive” throughout. Moreover, the Potency in assay [15] is 89.5 µM (active) and 101 µM (active); in assay [17], 38.8 µM (active) and 49 µM (active); in [18], 27.4 µM (active).
